Sampled rows, rich in hits. Any-hit rate of the full collection: about 10%.
G9a inh: G9a (human) methyltransferase inhibition; 350,000 compounds, 8.8% hits; Potency, µM (top dose mostly 102 µM), without a hit: at the top dose activity, negative = inhibition, usual class: inhibitors; G9a H3K9 monomethylation, AlphaScreen, 2 h; AID 504332; note: potency is the fitted concentration of half-maximal effect; nearly all actives have a fitted effect of over 75% in size
Target sequence (Q96KQ7 913-1193 limits assumed): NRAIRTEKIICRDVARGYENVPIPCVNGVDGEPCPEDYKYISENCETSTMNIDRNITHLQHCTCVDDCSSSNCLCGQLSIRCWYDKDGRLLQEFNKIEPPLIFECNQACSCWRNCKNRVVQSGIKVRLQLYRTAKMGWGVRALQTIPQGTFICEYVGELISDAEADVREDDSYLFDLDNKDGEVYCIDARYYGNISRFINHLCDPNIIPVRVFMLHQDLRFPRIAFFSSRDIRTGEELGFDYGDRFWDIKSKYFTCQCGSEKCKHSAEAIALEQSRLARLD
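Step 1: enzyme (final 20 nM) with compound, 15 min RT. Step 2: substrate peptide 500 nM and SAM 20 uM, 2 h RT. Step 3: anti-H3K9me1 antibody and AlphaScreen beads, 10 min, then plate read.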
PLK1 PBD block: inhibitors of human PLK1 polo-box domain binding; P53350; Plk1 PBD binding of FITC phosphopeptide, fluorescence polarization; Potency, µM, for the others: max response, negative = inhibition, actives largely listed as inhibitors; 360,000 compounds, 2.8% hits; note: potency is the fitted concentration of half-maximal effect; series mostly up to about 57 µM; nearly all actives have a fitted effect of over 65% in size
Mm-Cpn inhibitor: M. maripaludis TRiC chaperonin inhibition | purified Mm-Cpn ATPase, ADP Transcreener TR-FRET | Potency, µM (top dose mostly 76.9 µM), inactives show top-dose activity, negative = inhibition, most hits filed as inhibitors | 330,000 compounds, 0.031% hits; note: potency is the fitted concentration of half-maximal effect; nearly all actives have a fitted effect of over 80% in size
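Measured: ADP formation by purified Mm-CPN. Conditions: 25 nM protein, 10 uM ATP, Tris pH 7.4 with Mg2+, K+ and DTT, 37°C for 30 min. Detection: Transcreener HTRF after 30 min at room temperature.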
Sfp inh: Sfp phosphopantetheinyl transferase inhibition; Q9F4F7; Biochemical Sfp PPTase activity, qHTS; Potency, µM, for inactives: largest response in the series, negative = inhibition, hits mostly inhibitors; 310,000 compounds, 3.5% hits;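 note: the enzyme is Sfp with the accession as filed and its product quenches rhodamine fluorescence; potency is the fitted concentration of half-maximal effect; 0% = enzyme reaction without inhibitor and -100% = no enzyme wells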
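With Hepes-Na pH 7.6 buffer containing 10 mM MgCl2, Sfp (15 nM) modified BHQ-2-YbbR (12.5 uM) using rhodamine-CoA (5 uM). Two reads 30 minutes apart at 525/598 nm yielded each well's rate.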
VDR inh: blocks the human vitamin D receptor | P11473 | VDR-SRC2-3 peptide fluorescence polarization, 2 h | Potency, µM, without a hit: max response, negative = inhibition, most hits filed as inhibitors | 400,000 compounds, 0.93% hits; note: potency is the fitted concentration of half-maximal effect
Target sequence (P11473 whole entry, looked up): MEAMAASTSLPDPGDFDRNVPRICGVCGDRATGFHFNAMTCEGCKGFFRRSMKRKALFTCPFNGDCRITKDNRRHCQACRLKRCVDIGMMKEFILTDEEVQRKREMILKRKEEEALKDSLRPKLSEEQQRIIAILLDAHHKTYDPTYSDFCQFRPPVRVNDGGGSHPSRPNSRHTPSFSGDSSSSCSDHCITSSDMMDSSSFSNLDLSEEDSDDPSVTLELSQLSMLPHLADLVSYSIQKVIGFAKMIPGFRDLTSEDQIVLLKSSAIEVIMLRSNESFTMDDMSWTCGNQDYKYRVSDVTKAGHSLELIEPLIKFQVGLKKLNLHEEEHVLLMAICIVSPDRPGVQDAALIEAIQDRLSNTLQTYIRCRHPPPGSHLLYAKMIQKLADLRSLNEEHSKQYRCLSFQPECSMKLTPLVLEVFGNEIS
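After 23 nl compound addition and a short centrifugation, plates sat for 2 hours at ambient temperature; polarization of fluorescence then indicated loss of VDR binding to peptide SRC2-3.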
CCT modulator: cytosolic chaperonin activity modulation; purified chaperonin ATPase assay, HTRF ADP detection, 30 min; activity change, % (concentration not given with the values), hits read low; 360,000 compounds, 0.3% hits; in the data active = activity change below about -30%
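TRiC at 40 or 20 nM final (batch-dependent) in 30 mM Tris pH 7.4, 100 mM KCl, 5 mM MgCl2, 1 mM DTT, with compound at single 76 uM and 10 uM ATP, 30 min at 37 deg C. ADP detected by HTRF Transcreener, 665/615 ratio.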
Starred values were filed as active, the others as inactive; ? = inconclusive; / = no result given; [ ] = remark or other dose. Unless noted, calls come from the whole dose curve; as a rule, active = well fitted curve in the direction sought with a large enough effect; inconclusive = small, poorly fitted or top-dose-only effect, or another doubt; inactive = no such curve, though single readings can be large; an effect the other way counts as inactive or inconclusive. Unless noted, % is set by controls: 0 for no effect and ±100 for the full control effect.

SMILES | G9a inh | PLK1 PBD block | Mm-Cpn inhibitor | Sfp inh | VDR inh | CCT modulator
COc1ccc(-c2nn(C)c3sc(C(=O)NCc4ccco4)cc23)cc1OC | -12.5%[59 µM] | 26.7µM* | -6.0% | -19.3% | 6.3% | -2.0
Cc1ccc(C(=O)c2cn(Cc3cccc(C)c3)c3nc(C)ccc3c2=O)cc1 | -27.2%[59 µM] | / | / | / | -7.9% | /
Cc1cccc(NC(=S)NNC(=S)NCc2ccccc2)c1 | 0.708µM* | -27.5% | -0.9% | 79.4µM* | 89.1µM* | -1.6
COc1ccc(NC(=O)C(c2cc3c(cc2[N+](=O)[O-])OCO3)N(C)Cc2ccccc2)cc1 (stereo not drawn) | 79.4µM* | 0.1% | 2.0% | -3.0% | 5.9% | -4.0
CC[N+](C)(CC)CCC/C(=N/O)C(O)(c1ccccc1)c1ccccc1 | 50.1µM* | 4.4% | 0.3% | 4.5% | 22.7% | 2.4
CCOc1ccc2[nH]c(=O)c(CN(Cc3ccco3)C(=O)c3ccc(Br)cc3)cc2c1 | ? | -9.2% | 0.5% | 39.8µM* | -21.4% | 1.4
Cc1c(Cc2ccccc2)sc(NC(=O)c2ccco2)c1C(N)=O | 5.1%[59 µM] | -4.7% | -3.0% | -9.3% | -3.6% | 0.7
O=C(Cn1c(=O)n(Cc2ccco2)c(=O)c2c3c(sc21)CCCCC3)Nc1ccccc1 | / | -27.1% | -2.5% | -103.3% | -2.6% | -0.9
Cc1cccc(OCC(=O)Nc2nnc(S(=O)(=O)N3CCc4ccccc43)s2)c1 | ? | / | / | / | 5.5% | /
C(=C\c1ccccc1)/C=N/N1CCN(Cc2ccccc2)CC1 | 44.7µM* | -9.1% | -3.4% | -28.5% | 7.2% | 1.2
Cc1cc(=O)[nH]c(/N=C(\N)Nc2ccc(Oc3ccccc3)cc2)n1 | 19.7%[12.7 µM] | 3.1% | 0.5% | 14.3% | 0.3% | -1.4
Cc1ccc(CN(Cc2cccn2-c2nnc(N3CCCC3=O)s2)C(=O)Nc2ccccc2Cl)cc1 | -27.2%[59 µM] | / | / | / | 7.7% | /
Cc1nc(NC(=O)c2ccccc2)sc1-c1csc(Nc2ccc(C(=O)O)cc2)n1 | / | ? | -0.2% | -23.4% | -9.3% | -4.4
Cc1cc(C)c(C#N)c(SCc2ccccc2)n1 | ? | -21.7% | -0.7% | ? | 10.4% | 1.5
Cc1ccc2c(c1)c1c(n2C)C(C(N)=O)CCC1 (stereo not drawn) | 39.8µM* | -6.1% | 0.6% | -5.1% | 0.5% | -0.9
COc1ccccc1OCCOCCOc1ccccc1Cl | 49.1%[59 µM] | -1.7% | 1.2% | 0.0% | -6.8% | -1.2
COc1ccc(NC(=O)c2noc3c2CCCC3)cc1Cl | -13.0%[59 µM] | / | / | / | 10.5% | /
CCc1ccc([C@@H]2CC=C(C(=O)O)[C@H](c3cccc(Cl)c3)N2S(=O)(=O)c2ccc(C)cc2)cc1 | 0.9%[2.33 µM] | 21.2µM* | 1.3% | / | -26.4% | -2.3
CCOC(=O)C1(CCOc2ccccc2)CCN(Cc2ccc(O)c(OCC)c2)CC1 | 79.4µM* | -7.5% | -4.1% | 10.1% | -8.3% | -0.7
CCc1ccc2nc3sc(C(=O)N4CCc5ccccc54)c(N)c3cc2c1 | 50.1µM* | / | -2.2% | -20.4% | / | /
Cc1ccc(S(=O)(=O)N2CCN(C(=O)N(C)C)CC2)cc1C | -4.8%[12.7 µM] | -6.2% | 0.3% | 13.0% | 2.2% | -51.5*
CCC(=O)N1CCc2cc(Br)cc(S(=O)(=O)N3CCCC(C(=O)Nc4cccc(Cl)c4C)C3)c21 (stereo not drawn) | 2.4%[59 µM] | / | / | / | ? | /
O=S(=O)(c1c(F)cccc1F)N1CCN(C(=S)NCc2ccc3c(c2)OCO3)CC1 | 31.6µM* | ? | -1.8% | -4.3% | -6.5% | 1.5
CCOC(=O)C1CCN(c2c(C(=O)c3ccccc3)cnc3ccc(Cl)cc23)CC1 | ? | -9.3% | -0.3% | 7.0% | -7.1% | -2.3
Cc1ccc(NC(=S)Nc2cccc3cnccc23)cc1C | -4.4%[12.7 µM] | 26.7µM* | -0.1% | 39.8µM* | ? | -0.5
SMILES | G9a inh | PLK1 PBD block | Mm-Cpn inhibitor | Sfp inh | VDR inh | CCT modulator
CC(=O)N1CCc2c(sc3c2c(=O)n(-c2cc(Cl)ccc2C)c(=O)n3Cc2ccccc2F)C1 | 3.0%[59 µM] | / | / | / | 17.5% | /
CCc1ccc(NCc2cc3cc(OC)c(OC)cc3n(CC(=O)Nc3cc(C)ccc3C)c2=O)cc1 | -1.2%[59 µM] | / | / | / | 11.5% | /
COc1cccc(/C=N/NC(=O)Cn2cnc3c2c(=O)n(C)c(=O)n3C)c1 | / | 23.8µM* | -8.5% | 3.9% | ? | 1.3
CC(=O)N(OCc1ccccc1)[C@@H]1c2cc(C#N)ccc2OC(C)(C)[C@H]1O | / | / | / | 17.2% | / | /
Cc1ccc2c(CN3CCN(C(=O)c4ccc(F)cc4)CC3)cc(=O)oc2c1 | -44.5%[59 µM] | / | / | / | 2.2% | /
CCOc1ccc(-n2c(=O)c3c(C)c(C)sc3n(Cc3c(F)cccc3Cl)c2=O)cc1 | 9.2%[59 µM] | / | / | / | 4.5% | /
COc1ccc2noc3c2c1C(=O)c1ccccc1-3 | / | 0.377µM* | / | / | ? | 0.0
CC1(C)CC(=O)C=C(c2ccc(-c3ccccc3)cc2)C1 | -3.1%[0.501 µM] | 2.4% | -2.1% | / | -11.2% | -1.1
Cc1ccc(Cl)cc1N1CCN(S(=O)(=O)c2ccc3c(c2)CC(=O)N3C)CC1 | -27.4%[59 µM] | -4.3% | -2.5% | -1.3% | -8.6% | -54.2*
Clc1ccccc1CSc1nc(NCCc2ccccc2)c2ccccc2n1 | 2.6%[59 µM] | / | / | / | 3.5% | /
CCc1cccc(C)c1NC(=O)c1cc(S(=O)(=O)N2CCOCC2)cn1C | ? | / | / | / | 2.9% | /
Cc1c(N(C)C(=O)c2ccco2)c(=O)n(-c2ccccc2)n1C | -40.2% | 26.7µM* | 0.5% | 16.3% | -26.8% | -0.8
CN1C(=O)/C(=C/c2ccc(-c3ccccc3[N+](=O)[O-])o2)SC1=Nc1ccc(Cl)c(C(=O)O)c1 | 3.16µM* | 26.7µM* | -10.1% | 14.1µM* | ? | -7.7
COc1ccccc1NCC(=O)c1ccc(Cl)cc1 | 50.1µM* | -11.6% | -1.1% | 50.1µM* | 79.4µM* | -0.4
CCOC(=O)c1ccc2nc(C)c3c(c2c1)OC(C)C3 (stereo not drawn) | -47.5%[59 µM] | -1.6% | -2.7% | 3.0% | 2.3% | 1.7
Cc1cccc(-n2c(C)c(C)c3c(N)ncnc32)c1 | 50.1µM* | -5.4% | -0.7% | 10.9% | 2.1% | -1.1
CCOC(=O)c1[nH]c(C)c(CCC(=O)Nc2ccccc2OCC)c1C | -27.2%[59 µM] | / | / | / | -1.5% | /
O=C(Nc1ccccc1)Nc1csc2ccccc12 | 4.4% | 1.3% | 0.0% | 50.1µM* | 5.7% | -4.4
O=C1N[C@@H](Cc2ccccc2)C(=O)N2CCCC12 (stereo partly drawn) | 24.7%[135 µM] | -13.8% | -0.6% | 7.9% | 11.2% | -0.9
COc1ccc(OCC(=O)Nc2cc3c(cc2C(=O)O)OCCCO3)cc1 | 14.1µM* | ? | ? | ? | -5.1% | -2.7
Cc1cc(N=Nc2ccc(C)c(N=Nc3cc(C)c(N)cc3N)c2)c(N)cc1N | 39.8µM* | 0.3% | -3.4% | ? | 5.5% | -3.0
